Laboratory results as given in PubChem BioAssay (Tox21).
Unmarked numbers belong to inactive results. The source made the active and inactive calls. The call rests on the fitted dose curve; in most records, active means well fitted curve in the direction sought with a large enough effect in the repeat runs; inconclusive means weak or mixed curves; inactive means flat fitted curve, though single readings scatter.

Test: qHTS assay to test for compound auto fluorescence at 535 nm (green) in HEK293 cells (AID 720680)
Details: green autofluorescence 485/535 nm; series mostly up to 91.3 µM; fluorescence, % of fluorescein: at the top concentration
On the % scale 0 is the no-effect control and ±100 the full control effect.

| SMILES | outcome | fluorescence, % of fluorescein |
| --- | --- | --- |
| CC(C)C[C@H]1C(=O)N2CCC[C@H]2[C@]2(O)O[C@](NC(=O)[C@@H]3C=C4c5cccc6[nH]c(Br)c(c56)C[C@H]4N(C)C3)(C(C)C)C(=O)N12 | inactive |  |
| Cc1[nH]c(C)c(Cl)c(=O)c1Cl |  | 0.0167% [at 46 µM] |
| CC(C)Nc1ccc(NC(C)C)c2c1C(=O)c1ccccc1C2=O |  | -0.199% [at 46 µM] |
| Cc1cccc(Nc2ccccc2)c1 |  | -0.0582% |
| O=C1CCCCCCCCCCCC(=O)OCCO1 |  | -0.0137% |
| COc1cc(Cl)ccc1Oc1ccc(Cl)cc1Cl |  | -0.0254% |
| Cc1cccc(C)c1OCC(=O)N[C@@H](Cc1ccccc1)[C@@H](O)C[C@H](Cc1ccccc1)NC(=O)[C@H](C(C)C)N1CCCNC1=O |  | -0.136% [at 46 µM] |
| CCCCCCCCCCCCCCOS(=O)(=O)O |  | 0.0974% |
| CCN(CC)CCOC(=O)C(c1ccccc1)C1CCCCC1 (stereo not drawn) |  | 0.0293% [at 46 µM] |
| Cc1c(N)cccc1[N+](=O)[O-] |  | -0.0902% [at 95.7 µM] |
| CC(C)O.CC(C)O.CCOC(=O)/C=C(\C)O.CCOC(=O)/C=C(\C)O.[Ti] |  | 0.0293% |
| C#Cc1cccc(Nc2ncnc3cc(OCCOC)c(OCCOC)cc23)c1 |  | -0.0441% [at 46 µM] |
| O=C(O)C1(C(=O)Nc2ccc(Cl)cc2Cl)CC1 |  | -0.0109% |
| O=C(CS)Nc1ccccc1 |  | -0.0058% [at 46 µM] |
| COc1cc(Cl)c(OC)cc1N |  | 0.0046% |
| COc1cccc(N(C)C(=S)Oc2ccc3c(c2)CCCC3)n1 |  | 0.0181% [at 46 µM] |
| CC1CCC(=O)C1=O (stereo not drawn) |  | 0.0126% [at 95.7 µM] |
| CC[N+](C)(CC)CCOC(=O)C(O)(c1ccccc1)C1CCCCC1 (stereo not drawn) |  | 0.051% [at 46 µM] |
| CCCCCCCC/C=C\CCCCCCCC(=O)OCC |  | -0.0077% |

| SMILES | outcome | fluorescence, % of fluorescein |
| --- | --- | --- |
| O=C(O)CC(=O)C(=O)O |  | -0.0949% |
| CCc1cc(C2=C(C(=O)O)N(c3ccccc3C(F)(F)F)S(=O)(=O)c3ccccc32)cc2c1OCO2 |  | 0.0026% |
| CCCCNc1ccc(C(=O)OCCOCCOCCOCCOCCOCCOCCOCCOCCOC)cc1 |  | -0.0088% [at 18.6 µM] |
| CCC(C)c1cc(C(C)(C)C)c(O)c(C(C)(C)C)c1 (stereo not drawn) |  | 0.074% |
| CNCCCCOc1ccccc1Cc1ccccc1 |  | 0.0639% [at 46 µM] |
| CCOC(=O)COC(=O)c1cc(Oc2ccc(C(F)(F)F)cc2Cl)ccc1[N+](=O)[O-] |  | -0.0818% |
| Nc1ncn([C@H]2C[C@H](O)[C@@H](CO)O2)c(=O)n1 |  | -0.0305% [at 46 µM] |
| NC(N)=NCCC[C@H](N)C(=O)O |  | 0.0386% [at 46 µM] |
| C=CC(=O)OCCOCCOC(=O)C=C |  | 0.0024% |
| CN(C)c1ccc(/C=C/c2ccc([N+](=O)[O-])cc2)cc1 |  | 0.0174% [at 3.72 µM] |
| CCCCCCCCCCO[C@@H]1O[C@H](CO)[C@@H](O)[C@H](O)[C@H]1O |  | 0.0136% |
| CCCNCC(O)COc1ccccc1C(=O)CCc1ccccc1 (stereo not drawn) |  | 0.0386% [at 46 µM] |
| O=C(Nc1ccccc1)c1ccccc1O |  | 0.0874% |
| CN1CCC(=C2c3ccccc3Sc3ccccc32)CC1 |  | 0.0446% [at 46 µM] |
| C=CCOc1ccccc1OCC(O)CNC(C)C (stereo not drawn) |  | -0.0095% [at 18.6 µM] |
| C=CC(=O)OCCOCCOCCOCCOC(=O)C=C | inactive |  |
| O=C(O)c1nc(Cl)c(Cl)c(Cl)c1Cl |  | -0.0808% |
| CCO[C@H](Cc1ccc(OCCc2ccc(OS(C)(=O)=O)cc2)cc1)C(=O)O |  | -0.0694% [at 46 µM] |
| CCCCCCCCCCCCCCCCOS(=O)(=O)O |  | 0.0061% [at 46 µM] |
